# Compound activity: PubChem BioAssay, National Center for Advancing Translational Sciences (NCATS)
# DRD3 antagonist – D3 dopamine receptor (human) antagonism. max response, negative = inhibition, %. 360,000 tested, 2.5% active. D3R cells, DiscoveRx beta-arrestin luminescence, antagonist mode; active compounds read low. AID 652054. P35462; in the data active means max response below about -50%; inconclusive means no clear call, values can overlap the other calls; further: on the % scale 0 is the no-effect control and ±100 the full control effect
# Target sequence (P35462 whole entry, looked up): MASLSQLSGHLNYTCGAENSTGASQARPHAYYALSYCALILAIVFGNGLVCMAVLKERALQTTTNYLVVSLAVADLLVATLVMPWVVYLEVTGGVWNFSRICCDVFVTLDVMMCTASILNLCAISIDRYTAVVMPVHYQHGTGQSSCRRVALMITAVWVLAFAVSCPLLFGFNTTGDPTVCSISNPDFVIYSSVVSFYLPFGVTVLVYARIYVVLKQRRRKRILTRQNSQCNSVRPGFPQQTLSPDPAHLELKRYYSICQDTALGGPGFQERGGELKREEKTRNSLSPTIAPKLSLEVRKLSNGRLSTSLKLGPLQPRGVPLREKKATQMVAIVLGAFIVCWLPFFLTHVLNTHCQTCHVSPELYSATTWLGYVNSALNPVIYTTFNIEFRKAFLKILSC
#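 Cells plated overnight at 1500 cells/well, then exposed to library compounds with dopamine controls for 90 minutes at 37 degrees C. DiscoveRx reagent added for 30–60 minutes at room temperature; luminescence read, quantitative HTS format.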
# DRD3 agonist – D3 dopamine receptor (human) agonism; 410,000 tested, 0.58% active; AID 652048; max activation, %; D3R DiscoveRx beta-arrestin cells, luminescence, 90 min; in the data active means max activation above about 30%; further: 0% is about no effect
#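 Agonist mode: compounds and dopamine controls were applied to plated cells for 90 min at 37 degrees C after an overnight attachment at 1500 cells/well. Luminescent read-out followed 30 - 60 minutes at room temperature with DiscoveRx detection reagent.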
# D1 PAM – enhances dopamine response at the human D1 receptor; P21728; HEK293 TREx D1 cells, calcium flux, dopamine EC20 potentiation; potentiation, % at 10 µM; 360,000 tested, 0.036% active; in the data active means potentiation above about 30%; further: 0% is about no effect
# D1 agonist – activates the human D1 dopamine receptor | P21728 | HEK293 T-REx D1 cells, calcium flux, agonist mode | activation, % at 2 µM | 360,000 tested, 1% active | AID 504660; in the data active means activation above about 30%; further: 0% is about no effect
#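 Agonism was scored from calcium flux recorded over 180 s (1 read/s) after pintool compound addition, following a 10-cycle baseline. Cells were inducible force-coupled HEK293 TREx D1, plated overnight at 30 C and loaded with no-wash calcium dye.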
# D1 antagonist – human D1 dopamine receptor antagonism; 360,000 tested, 3.2% active; AID 504652; HEK293 TREx D1 cells, calcium flux, dopamine EC80; active compounds read low; activity change, negative = inhibition, % at 10 µM; in the data active means activity change below about -30%; further: on the % scale 0 is the no-effect control and ±100 the full control effect
#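 Allosteric or orthosteric antagonism assessed as attenuation of the calcium response to EC80 dopamine, added 180 s after compound, in induced HEK293 Trex D1 cells loaded with no-wash calcium dye.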
# Starred values were filed as active, the others as inactive; ? = inconclusive; . = not tested or not shown; ! = repeats disagree. A selection: hits, their analogues and other compounds. The true share with any hit is near 6%.
SMILES,DRD3 antagonist,DRD3 agonist,D1 PAM,D1 agonist,D1 antagonist
c1ccc(COc2ccc(-c3csnn3)cc2)cc1,-61*,-1,-5,5,-5
S=C(NCc1ccccc1)NCc1cccc(Cl)c1,1,0,-3,1,-17
CCOC(=O)C(CCCCOc1cccc(CC)c1)C(=O)OCC,-18,10,-4,5,1
CC(C)(O)CC[C@@H](O)[C@](C)(O)C1CC[C@@]2(O)C3=CC(=O)[C@]4(O)C[C@@H](O)[C@@H](O)C[C@]4(C)C3CC[C@]12C (some centres undefined),10,1,6,1,-33*
COc1ccccc1NC(=S)N(CCN1CCCCCC1)Cc1cccs1,-58*,-22,8,6,-14
CCC(C)NC(=O)c1sc2nc(C)c(C(=O)Nc3ccc(C)cc3C)c(-c3ccccc3Cl)c2c1N (centres undefined),.,5,0,2,-7
c1ccc(CN2CCc3[nH]c4ccccc4c3C2)cc1,-97*,-11,.,.,.
O=C(CCOc1ccccc1)N(Cc1cccnc1)c1nc2ccc(F)cc2s1,.,-16,-5,5,.
CN(C)CCCNS(=O)(=O)c1ccc(Oc2ncc(C(F)(F)F)cc2Cl)cc1,-17,-2,-7,61*,-17
COc1ccc(NC(=O)CN2CCN(c3ccc(C)cc3C)CC2)cc1,15,-4,-4,-1,-6
O=C(CNC(=O)c1ccco1)OCc1c(F)cccc1Cl,14,-5,1,4,7
CCCN(CCC)CC(O)Cn1c2ccccc2c2ccccc21 (centres undefined),-10,-12,-4,31*,1
Cc1ccc(CNc2nc3ccccc3n3cnnc23)cc1,-6,6,-4,-1,-37*!
Cc1c(-c2cccc(NC(=O)c3ccc(F)c(F)c3)c2)nc2ncccn12,.,-19,-2,0,-36*
CCCN(Cc1cc2cc(C)ccc2[nH]c1=O)C(=O)c1cccc(Cl)c1,.,10,0,-1,1
Cc1cc(C)c(OCC(=O)Nc2ccc(NC(=O)c3ccco3)cc2)c([N+](=O)[O-])c1,-4,-1,-4,2,-7
COc1cc(/C=N/NC(=O)c2cc(-c3cccs3)nc3ccccc23)ccc1O,53,9,0,6,-1
Cc1nc2nc(NC(=O)CC(C)C)[nH]n2c(=O)c1Cc1ccccc1,.,-3,2,-1,4
CN(C)CCCN(C(=O)c1ccco1)c1nc2c(F)cccc2s1,-12,-7,-2,7,19
S=C(NCCc1ccc(Cl)cc1)NC1CCCCC1,?,-4,-8,17,-41*
Cc1ccccc1CSc1nc2c(sc3ccccc32)c(=O)n1CCCC(=O)NCCCOC(C)C,.,1,-6,7,-40*
Cc1ccc(NC(=O)[C@H](NC(=O)[C@@H]2Cc3ccccc3CN2)c2ccccc2)cc1C,-101*,-21,0,3,6
CCC(CC)C(=O)Nc1nnc(SCc2cc(=O)c3ccccc3[nH]2)s1,.,2,-1,-1,-11
O=C(NC1CCN(Cc2ccccc2)CC1)c1cccc(S(=O)(=O)Nc2ccc(Br)cc2)c1,-57*,-31,-8,9,6
Cc1onc(-c2c(Cl)cccc2Cl)c1C(=O)N1CCCc2ccccc21,-17,21,1,139*,18
SMILES,DRD3 antagonist,DRD3 agonist,D1 PAM,D1 agonist,D1 antagonist
COc1ccccc1C(=O)Nc1ccc(C(=O)OCc2cc(=O)n3ccsc3n2)cc1,.,-2,1,0,3
O=C(COc1ccc(Cl)cc1)N1CCN(C(=O)c2cccs2)CC1,4,8,-2,6,-61*
Cc1ccnc(NC(=O)Nc2ccc(Br)cc2Cl)c1,-54*,-14,3,1,3
CC(C)Cc1ccc(C(C)C(=O)OCC(=O)c2c[nH]c3ccccc23)cc1 (centres undefined),10,15,-4,37*,-27
CCCn1c(=N)c(C(=O)NC2CCCCC2)cc2c(=O)n3cc(C)ccc3nc21,.,0,0,-1,10
C=C1C(=O)O[C@H]2[C@H]1CC/C(C)=C\CC[C@@]1(C)O[C@@H]21,.,-10,.,.,.
COc1ccc(-c2nnc(NC(=O)c3ccc(S(=O)(=O)N4COCC4(C)C)cc3)o2)cc1,-65*,4,-7,4,-18
OC(CN1CCN(C(c2ccccc2)c2ccccc2)CC1)c1ccccc1 (centres undefined),-17,-6,1,1,3
CC(C)(C)/C(Cn1cncn1)=N\OC(=O)Nc1ccc(Cl)cc1,0,1,-7,5,-55*
Cc1cc(-c2ccc(S(=O)(=O)Nc3cccc(C)c3C)s2)on1,.,-15,-6,11,9
CC1=C(c2ccc(C)c(C)c2)S(=O)(=O)N=C1N1CCC(C(=O)NC(C)c2ccccc2)CC1 (centres undefined),.,4,-6,2,-75*
Cc1cccc(C)c1NC(=O)Nc1nnc([C@H]2C[C@H](O)[C@@H](CO)O2)s1,1,10,.,.,.
CCc1cc2c(cc3c(=O)n(CC(=O)N4CCN(c5cccc(C)c5C)CC4)nc(CC)n32)s1,.,14,-5,-1,-19
c1ccc(-c2noc(CSc3nnnn3-c3ccccc3)n2)cc1,27,4,-5,13,-43*
CN(CCNC(=O)c1ccc(/C=N/O)nc1)Cc1ccccc1,-76*,-31,-1,1,5
O=C(c1ccc2c(c1)CCN2S(=O)(=O)c1ccc(Cl)cc1)N1CCN(c2ccccc2)CC1,.,5,1,-1,7
CCOC(=O)C1CCN(Cc2cnc(Oc3ccc(Cl)cc3C)s2)CC1,-58*,-21,.,.,.
CN(C)S(=O)(=O)c1cccc(NC(=O)CSc2ncnc3ccccc23)c1,0,65*,-3,11,-15
Cc1cccc(Cn2ncc3c4sc(C)cc4n(C)c3c2=O)c1,.,.,4,3,9
O=C(c1cc(S(=O)(=O)N2CCCC2)c[nH]1)N1CCN(c2cccc(Cl)c2)CC1,.,-24,-4,-1,-19
O=C(NC1CCN(Cc2ccccc2)CC1)c1ccc(Cl)cc1Cl,?,-21,-6,7,-15
O=C(C[n+]1cc(-c2ccc(Cl)cc2)n2c1CCCCC2)c1ccccc1,-63*,-30,-5,0,-2
COC(=O)c1ccc(OCC(O)CN2C(=O)c3ccccc3C2=O)cc1 (centres undefined),0,0,-11,3,-31*
